About 79,000 compounds went through this panel and 15% of them were active in at least one assay; those are over-represented in the sample as a whole. Activity calls are given as the source filed them. No stated cut-off is given here; in the data, active means growth inhibition above about 70%; inactive means the rest.

The experiment can be described thus: NCI Yeast Anticancer Drug Screen. Data for the bub3 strain (AID 167). The settings on record: S. cerevisiae bub3 mutant strain, at 50.0 µM, active compounds read high. The essentials: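 Growth of a checkpoint-deficient yeast mutant is measured after compound exposure. Values represent inhibition relative to vehicle.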
Turning to `CC(C)CCOC(=S)S`, the growth inhibition is 34.2% (inactive).

Turning to `CCCCCCNC(=O)CCC(NC(=O)c1ccc(N(C)Cc2cnc3nc(N)nc(N)c3n2)cc1)C(=O)NCCCCCC` (stereo not drawn), the growth inhibition is 25.4% (inactive). Turning to `N#C/C(N)=C(\C#N)N=CNc1ccc(N)cc1`, the growth inhibition was 1.4% (inactive). Regarding `ClC1CC2CCC1C2Br` (stereo not drawn) (tested in a mixture with another compound), the growth inhibition was -0.45% (inactive).

Turning to `NC(CS)C(=O)NCCNCCNc1ccc(NCCNCCNC(=O)C(N)CS)c2c1C(=O)c1c(O)ccc(O)c1C2=O` (stereo not drawn), the growth inhibition was -10.5% (inactive). As to `Nc1c(I)cc(C(=O)O)c(O)c1I`, the growth inhibition was -5.75% (inactive). For `O=c1[nH]cnc2c1ncn2CCCc1ccccc1` the value was 3% (inactive); for `CC(=O)NNC(=S)/N=C/c1c(C)[nH]n(-c2ccccc2)c1=O`, -6.85% (inactive). The result for `CCC(CO)c1ccccc1` (stereo not drawn) reads -3.1% (inactive).

As for `CN=NNc1ccccc1`, the growth inhibition is 14.8% (inactive).

Take `CC(C)(CCCOc1ccccc1)/C(=N/O)c1ccccc1`: the growth inhibition is 11.6% (inactive). As for `COC(=O)/C(C#N)=C/c1cccnc1`, the growth inhibition is -5.45% (inactive). Turning to `CN(Cc1nc2c(N)nc(N)nc2nc1N)c1ccc(C(=O)NC(CCC(=O)O)C(=O)O)cc1` (stereo not drawn), the growth inhibition was -1.95% (inactive).

In the case of `CCN(CC)C(=O)Nc1cccc(O)c1`, the growth inhibition is -0.25% (inactive).

In the case of `O=C(NCCN1CCCC1)Nc1ccccc1`, the growth inhibition was 2.3% (inactive). For `CC(O)CN1CCOCC1` (stereo not drawn) the value was -9.85% (inactive).

For `COc1ccc(NC(=O)CC(=O)N2N=C(N(c3ccccc3)c3ccccc3)CC2c2ccccc2)cc1` (stereo not drawn), the growth inhibition is 17.6% (inactive).

Regarding `CSc1cc(/C=C/c2ccccc2)ccc1[N+](=O)[O-]`, the growth inhibition was 14.3% (inactive).

The values are drawn from PubChem BioAssay (NCI).
